FEN1 inh = qHTS Assay for the Inhibitors of Human Flap endonuclease 1 (FEN1); P39748; Potency, µM (top dose mostly 114 µM), for inactives: at the top dose activity change, negative = inhibition, hits mostly inhibitors; Recombinant FEN1 flap cleavage, fluorescence, 15 min; 390,000 tested, 0.35% active; note: potency is the fitted concentration of half-maximal effect; nearly all actives have a fitted effect of over 65% in size
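Concentration–response screening of FEN1 (10 nM): 15 min compound preincubation at room temperature, reaction started with 50 nM substrate and read at 0 and 15 min. Corrected, normalized data were fitted by a four-parameter Hill equation.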
APE1 inh = qHTS Assay for Inhibitors of the Human Apurinic/apyrimidinic Endonuclease 1 (APE1); DNA repair nuclease/redox regulator APEX1 (Homo sapiens), P27695; recombinant APE1, TAMRA/BHQ-2 abasic DNA cleavage fluorescence; Potency, µM (titrated, usually from 65.8 µM), for inactives: top-dose activity change, negative = inhibition, most hits filed as inhibitors; 350,000 tested, 0.35% active;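 note: potency is the fitted concentration of half-maximal effect; plate controls were vehicle for no effect and reference inhibitor for full effect; nearly all actives have a fitted effect of over 55% in size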
Target sequence (P27695 whole entry, looked up): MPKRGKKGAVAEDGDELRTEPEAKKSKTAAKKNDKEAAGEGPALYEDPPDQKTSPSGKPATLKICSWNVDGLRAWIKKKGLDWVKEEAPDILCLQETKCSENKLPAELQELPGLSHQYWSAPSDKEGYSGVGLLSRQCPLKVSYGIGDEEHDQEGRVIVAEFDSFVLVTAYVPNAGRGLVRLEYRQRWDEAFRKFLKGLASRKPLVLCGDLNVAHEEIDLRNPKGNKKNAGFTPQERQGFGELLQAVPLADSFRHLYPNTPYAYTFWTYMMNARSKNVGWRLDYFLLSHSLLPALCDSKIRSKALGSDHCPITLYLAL
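Readout is kinetic fluorescence (ex 525, em 598 nm) from cleavage of 50 nM TAMRA/BHQ-2 THF abasic duplex by 0.75 nM APE1, compound added 15 min beforehand at RT.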
WRN inhibitor = qHTS for Inhibitors of WRN Helicase | AID 651768, 2012 | 360,000 tested, 0.46% active | WRN helicase unwinding, fluorescent forked duplex, kinetic | Potency, µM (titrated, usually from 114 µM), for inactives: at the top dose activity change, negative = inhibition, hits mostly inhibitors; note: potency is the fitted concentration of half-maximal effect; nearly all actives have a fitted effect of over 55% in size
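Kinetic fluorescence helicase assay: unwinding of a quenched forked DNA duplex (100 nM final) with 2 mM ATP final raises red fluorescence (525/598 nm). Compounds sat 15 min at room temperature with 20 nM WRN beforehand.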
PI5P4Ka inh = qHTS for Inhibitors of phosphatidylinositol 5-phosphate 4-kinase (PI5P4K); 330,000 tested, 1.2% active; Phosphatidylinositol 5-phosphate 4-kinase type-2 alpha (Homo sapiens), P48426; PI5P4Kalpha enzyme, ADP-Glo luminescence, 60 min; stronger effect = lower value; max response, %; active = max response of -50% or lower; inconclusive = between -30% and -50%; inactive = -30% or higher; note: value at the top dose of about 77 µM
Target sequence (P48426 whole entry, looked up): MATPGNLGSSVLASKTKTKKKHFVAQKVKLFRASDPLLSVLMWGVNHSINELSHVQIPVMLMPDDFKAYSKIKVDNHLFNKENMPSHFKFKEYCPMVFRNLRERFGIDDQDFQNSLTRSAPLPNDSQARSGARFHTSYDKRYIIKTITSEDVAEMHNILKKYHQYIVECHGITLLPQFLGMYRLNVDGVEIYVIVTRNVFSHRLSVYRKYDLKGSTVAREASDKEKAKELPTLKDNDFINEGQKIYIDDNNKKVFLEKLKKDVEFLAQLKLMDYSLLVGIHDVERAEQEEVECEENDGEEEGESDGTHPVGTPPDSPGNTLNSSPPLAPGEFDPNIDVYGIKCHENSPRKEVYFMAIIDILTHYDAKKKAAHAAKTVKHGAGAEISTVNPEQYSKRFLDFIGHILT
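qHTS, 1536-well: enzyme/substrate mix, compound by pin tool, 5 microM ATP final; RT 60 min; ADP-Glo reagents 1 (45 min) then 2 (30 min); luminescence.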
RECQ1 inh = qHTS Assay for Inhibitors of RecQ-Like Dna Helicase 1 (RECQ1); ATP-dependent DNA helicase Q1 (Homo sapiens), P46063; RECQ1 DNA unwinding, red fluorescence kinetic read; Potency, µM (top dose mostly 57.3 µM), without a hit: at the top dose activity, negative = inhibition, hits mostly inhibitors; 240,000 tested, 0.54% active; AID 2549, 2010;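 note: potency is the fitted concentration of half-maximal effect; plate controls were vehicle for no effect and no enzyme for full effect; nearly all actives have a fitted effect of over 30% in size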
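50 nM RECQ1T1 preincubated 15 min with compound in Tris pH 8.0 buffer with MgCl2, DTT, Tween-20 and 2.5 ug/ml poly(dI-dC); started with 200 nM TAMRA/BHQ-2 forked duplex and 2 mM ATP. Unwinding read as fluorescence (525/598 nm), two reads 2 h apart.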
BLM helicase inh = qHTS Assay for Inhibitors of Bloom's syndrome helicase (BLM) | RecQ-like DNA helicase BLM (Homo sapiens), P54132 | recombinant BLM DNA unwinding, fluorescence dequenching | Potency, µM (series often up to 56.1 µM), without a hit: top-dose activity change, negative = inhibition, usual class: inhibitors | 350,000 tested, 0.2% active;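 note: potency is the fitted concentration of half-maximal effect; plate controls were vehicle for no effect and no enzyme for full effect; nearly all actives have a fitted effect of over 35% in size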
Active calls of the source: *; i = inactive; ? = inconclusive; nt = no result given; ! = a repeat was not active; [ ] = dose if it differs, or a comment. An excerpt weighted towards active compounds, which were near 1.5% of everything screened. Unless noted, calls come from the whole dose curve; as a rule, active = well fitted curve in the direction sought with a large enough effect; inconclusive = small, poorly fitted or top-dose-only effect, or another doubt; inactive = no such curve, though single readings can be large; an effect the other way counts as inactive or inconclusive. Unless noted, % is set by controls: 0 for no effect and ±100 for the full control effect.

SMILES	FEN1 inh	APE1 inh	WRN inhibitor	PI5P4Ka inh	RECQ1 inh	BLM helicase inh
CC(=O)Nc1ccc(S(=O)(=O)Nc2ccc(S(=O)(=O)N3CCCC3)cc2)cc1	5%	1%	0%	nt	6%	-3%
COc1ccc(C(=O)COC(=O)c2ccccc2O)c(OC)c1	-14%	-15%	-24%	-57*	nt	nt
COc1cc(NC(=O)C2CCN(S(=O)(=O)c3ccc4c(c3)oc(=O)n4C)CC2)cc(OC)c1	-2%	nt	nt	nt	nt	1%
O=C(Nc1ccc(C2=NCCN2)cc1)c1ccc(C(=O)Nc2ccc(C3=NCCN3)cc2)c([N+](=O)[O-])c1	40µM*	0%	?	-28	9%	?
CN(C)C1(CN=Cc2cc(Cl)cc([N+](=O)[O-])c2O)CCCCC1	-20%	25%	-13%	-62*	nt	-12%
CC(=O)c1ccc(OCc2cn(CC(=O)c3ccc(O)cc3)nn2)c(C)c1	nt	nt	1%	-4	nt	nt
CCCNC(=O)c1nnsc1S(=O)(=O)c1ccc(Cl)cc1	-11%	16%	28µM*	?	-19%	-2%
O=C1/C(=C\c2ccc(O)c(O)c2)C(c2ccccc2)=NN1c1ccccc1	-14%	?	?	-75*	?	?
CC(=O)C1=C(c2ccccc2)NC(=O)NC1c1ccc(O)c(O)c1 (configuration not stated)	-17%	40µM*	-14%	-14	-3%	-8%
CCOC(=O)C1=C(C)OC2(O)c3ccccc3C(=O)C12O (configuration not stated)	7%	?	25%	0	4%	?
Cc1ccc(S(=O)(=O)N2CCN(C(=O)c3ccccc3)CC2)cc1	-3%	-5%	1%	-2	-9%	-2%
COc1ccc(CCNC(=O)c2ccc3c(c2)N(Cc2ccccc2Cl)C(=O)c2ccccc2S3)cc1OC	2%	nt	nt	nt	nt	-5%
COc1cc(/C=C2\C(=N)N3N=CSC3=NC2=O)cc(Br)c1OC(=O)c1ccco1	-4%	-2%	-5%	-81*	i	-3%
C=CCn1c(SC(F)F)nc2scc(-c3ccco3)c2c1=O	-17%	-15%	-18%	11	nt	-4%
CC(=O)c1ccc(CCCCCCCCCC(=O)O)s1	0%	-3%	-14%	0	?	-2%
COc1ccc(CCn2c(N)c(C(=O)NCc3ccco3)c3nc4ccccc4nc32)cc1	-22%	1%	?	-21	-13%	-12%
CCCCC(=O)OCC(=O)C1(O)Cc2c(O)c3c(c(O)c2C(OC2CC(NC(=O)C(F)(F)F)C(O)C(C)O2)C1)C(=O)c1c(OC)cccc1C3=O (configuration not stated)	-32%	nt	7.9µM*	-6	nt	nt
CC(=O)Nc1ccccc1-c1nc2ccccc2n(CC(=O)c2ccc(Br)cc2)c1=O	-15%	nt	nt	nt	nt	-2%
O=C(Nc1ccccc1)N(Cc1cccs1)c1ccc(F)cc1	-7%	nt	nt	nt	nt	-4%
O=S(c1ccccc1O)S(=O)c1ccccc1O (configuration not stated)	?	nt	14µM*	-83*	nt	nt
NC(=O)C1CCN(c2nc(-c3ccc(Cl)cc3)cs2)CC1	nt	5%	nt	nt	nt	nt
O=C(COC(=O)CCN1C(=O)/C(=C\C=C\c2ccccc2)SC1=S)Nc1cc(F)ccc1F	-3%	2%	-36%[57.1 µM]	-51*	-18%	-15%
COc1ccc(/C=C2\C(=O)ON=C2c2ccccc2)cc1OC	-1%	16%	-9%	-62*	nt	-3%
N#C/C(=C/c1ccc(-c2ccc(S(N)(=O)=O)cc2)o1)C(=O)Nc1ccccc1	-8%	12%	-12%	?	-12%	-5%
O=C(O)c1ccc(/C=C2/SC(=S)N(Cc3ccccc3)C2=O)cc1	9%	9%	-3%	5	nt	-2%
SMILES	FEN1 inh	APE1 inh	WRN inhibitor	PI5P4Ka inh	RECQ1 inh	BLM helicase inh
C#CCOCCOCCOCCNc1nc(N2CCN(C(=O)CCCCCCCCCCNC(=O)[C@@H](CCSC)n3cc(CCO)nn3)CC2)nc(N2CCN(C(=O)CCCCCCCCCCNC(=O)[C@H](CO)n3cc(CCCCCN)nn3)CC2)n1	?	?	50µM*	?	nt	nt
CCOCCCNC(=O)/C(C#N)=C/c1cc(Br)c(O)c(Br)c1	-2%	-1%	-1%	-101*	-1%	2%
CC(C)(C)NC(=S)N/N=C/c1cc(Br)c(O)c(Br)c1	17%	-1%	-8%	-91*	2%	-12%
COc1ccc2c3c(cccc13)C(=O)CC2	50µM*	-17%	-33%	-14	nt	5%
Cc1nnc(N=c2ssnc2Cl)o1	?	-6%	0%	-101*	nt	nt
C#CCOCCOCCOCCNc1nc(N2CCN(C(=O)CCCCCCCCCCNC(=O)[C@H](CCCCN)n3cc(C[C@@H](C)CC)nn3)CC2)nc(N2CCN(C(=O)CCCCCCCCCCNC(=O)[C@@H]([C@H](C)O)n3cc(C)nn3)CC2)n1	32µM*	?	50µM*	?	nt	nt
C=C1C(=O)C23C(O)C1CCC2C12CCCC(C)(COC(C)=O)C1C(O)C3(O)OC2 (configuration not stated)	-15%	nt	18µM*	-8	nt	nt
Cc1ccccc1N1C(S)=C(C#N)C(=O)NC1c1cccs1 (configuration not stated)	5%	?	-14%	-29	i	0%
O=C1CC(c2ccccc2)Oc2cc(O)cc(O)c21 (configuration not stated)	11%	?	4%	-12	i	-5%
CCCOc1ccc(/C=C2\SC(N)=NC2=O)cc1OC	12%	5%	-7%	0	nt	-6%
Cc1ccc(C2(C)NC(=O)N(CC(=O)Nc3nc(-c4ccccn4)cs3)C2=O)cc1 (configuration not stated)	-4%	31%	?	-59*	nt	nt
Cc1ccc(OCC(=O)NC2CC(C)(C)NC(C)(C)C2)cc1C	-1%	1%	11%	1	i	1%
CCN1C(=NCc2cccc(C(F)(F)F)c2)N[C@@H](c2cccc(C(F)(F)F)c2)C(C(=O)OC)=C1C	-2%	nt	nt	nt	nt	nt
CN(Cc1ccccc1)C(=O)c1nc(-c2ccc(Cl)cc2)n2c1CCCCC2	-12%	nt	nt	nt	nt	-4%
CCSC(=O)N1CCN(/[N+]([O-])=N/Oc2ccc([N+](=O)[O-])cc2[N+](=O)[O-])CC1	-12%	nt	nt	nt	nt	nt
CCC(=O)Oc1ccc2c(c1)O/C(=C\c1ccco1)C2=O	-26%	?	-24%	-65*	-14%	2%
Cc1ccc(OCC(=O)Nc2cc(C(=O)O)cc(C(=O)O)c2)cc1C	-12%	9%	79µM*	-55*	-12%	-5%
Cc1nc(Nc2ncc3c(n2)CC(C)(C)CC3=O)nc2ccccc12	0%	nt	5%	-4	nt	nt
S=c1[nH]c(-c2ccccc2)cs1	0%	4%	?	-70*	-1%	1%

Screening data from PubChem BioAssay.
